15 molecules from PubChem BioAssay AID1671189 (National Center for Advancing Translational Sciences (NCATS), 2021) can be followed below.

In all, about 1,100 compounds went through this assay and about 70 (6%) were called active. Entries that show only a call come without a potency. Not shown: some 22% with an inconclusive outcome. Calls come from the whole dose curve; as a rule, active = well fitted curve in the direction sought with a large enough effect; inconclusive = small, poorly fitted or top-dose-only effect, or another doubt; inactive = no such curve, though single readings can be large or run the other way. The sample as a whole holds a higher share of actives than the screen did.
Potency is the fitted concentration of half-maximal effect.

Chain of Polyunsaturated fatty acid lipoxygenase ALOX12 (Homo sapiens) (P18054 whole entry, looked up): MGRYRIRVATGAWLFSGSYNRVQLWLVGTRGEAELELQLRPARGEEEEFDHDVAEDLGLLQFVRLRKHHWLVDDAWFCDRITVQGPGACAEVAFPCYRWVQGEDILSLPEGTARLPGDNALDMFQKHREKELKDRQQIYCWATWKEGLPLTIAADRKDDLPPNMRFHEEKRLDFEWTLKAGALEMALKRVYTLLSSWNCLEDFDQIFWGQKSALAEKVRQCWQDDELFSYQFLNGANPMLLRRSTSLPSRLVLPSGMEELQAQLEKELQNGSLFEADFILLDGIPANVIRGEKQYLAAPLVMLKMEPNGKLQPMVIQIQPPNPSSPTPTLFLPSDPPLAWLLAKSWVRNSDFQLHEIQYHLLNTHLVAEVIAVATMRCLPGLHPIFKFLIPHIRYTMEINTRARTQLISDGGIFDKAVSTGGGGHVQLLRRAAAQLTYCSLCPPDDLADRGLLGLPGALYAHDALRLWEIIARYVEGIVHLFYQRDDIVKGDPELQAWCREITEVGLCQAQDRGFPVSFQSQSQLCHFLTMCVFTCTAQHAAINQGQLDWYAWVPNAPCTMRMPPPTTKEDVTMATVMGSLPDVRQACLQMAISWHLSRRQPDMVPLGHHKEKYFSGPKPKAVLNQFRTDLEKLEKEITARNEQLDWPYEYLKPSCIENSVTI

The assay concerns the target Polyunsaturated fatty acid lipoxygenase ALOX12 (Homo sapiens) (UniProt P18054). Description: Confirmatory qHTS assay for inhibitors of human arachidonate 12S-lipoxygenase (ALOX12): Round 2. The note with it: purified human 12-LOX, xylenol orange absorbance; series mostly up to 125 µM. The source says:
Assay Provider: Theodore R. Holman Ph.D. University of California, Santa Cruz, California Human lipoxygenase 12hLO is a member of the closely related lipoxygenase family of enzymes which catalyze the site-specific oxidation of arachidonic acid to various hormone precursor molecules and as such is a candidate for drug development in a variety of disease areas, such as cancer and inflammation. Inhibition of 12hLO activity was screened by utilizing arachidonic acid as a substrate. The extent of hydroperoxide product formation was measured by a secondary chromogenic reaction in which xylenol orange (XO, Sigma-Aldrich, cat. number 39,818-7) reacts with the ferric ions produced from the reaction between the hydroperoxide and ferrous ions. The Fe (III)-XO complex is characterized with red-shifted absorbance at 560 nm. A purified preparation of human 12hLO was supplied by Dr. Holman laboratory, University of California, Santa Cruz.
PROTOCOL TABLE SEQUENCE No. (e.g., 1, 2, 3, etc.); […] (e.g., Cells, Incubation, Reagent, etc.); VALUE; DESCRIPTION 1; Enzyme; 3 uL; 150 nM 12hLO enzyme solution dispensed in 1536-well Greiner black, clear bottom plates. 2; Compound; 23 nL; compounds and controls were added. 3; Incubate; 15 min; room temperature. 4; Substrate; 1 uL; 40 uM arachidonic acid (final concentration). 5; Incubate; 30 min; room temperature. 6; Reagent; 4 uL; Fe-XO solution was added to each well. 7; Incubation; 30 min; room temperature 8; Detector; absorbance; Read 1 at 405 nm absorbance using ViewLux (PerkinElmer) CCD imager. 9; Detector; absorbance; Read 2 at 573 nm absorbance using ViewLux (PerkinElmer) CCD imager. NOTES (numbers refer to sequence above) 1; 150 nM 12hLO (final concentration) in buffer solution (25 mM Hepes, 0.01% Triton X-100, pH 7.0) was dispensed in columns 1, 2, 5-48. Column 1 is neutral (100% activity). Buffer only was dispensed in columns 3 and 4 as no enzyme negative controls. The plates were covered with metal lids with gas-exchange holes. 2; Compounds were pin transferred via a Kalypsys Pin Tool (Wako USA) in column 5 - 48. Control compound was transferred in column 2, titration of nordihydroguaiaretic acid (NDGA, Sigma-Aldrich, N5023) with top concentration of 20 mM in DMSO then 1:3 dilution in duplicate. Dilution factor of 23 nL into 4 uL final assay volume. 3; Covered assay plates were incubated for 15 min at room temperature. 4; Substrate was added to start the reaction; 40 uM arachidonic acid (Sigma-Aldrich, St. Louis, MO) was dispensed throughout the plate. 6; Chromogenic detection reagent solution (divalent iron/xylenol orange, Fe-XO) was added to each well: 200 uM xylenol orange, 300 uM ferrous ammonium sulfate prepared freshly in 50 mM sulfuric acid. 8, 9; Two absorbance readouts were obtained at 405 nm and at 573 nm using a ViewLux high-throughput CCD plate imager (PerkinElmer). The 573 to 405 (Read 2 / Read 1) absorbance ratio was used to compute reaction progress.
For the molecule `COc1ccccc1NC(=O)Nc1ccc2n(c1=O)C[C@H]1C[C@@H]2CN(C2CCOCC2)C1`, the Potency is 14.1 µM (active).
`CSc1ccc(-c2ccc(=O)n3c2[C@@H]2C[C@@H](CN(S(C)(=O)=O)C2)C3)cc1`: the Potency entry is “inactive”.
With `N[C@@]1(C(=O)O)CC[C@H](C(=O)O)C1`, the Potency result is “inactive”.
As to `C#C[C@H]1CN2CC[C@H]1C[C@@H]2COC(=O)NCCC`, the Potency is 17.8 µM (active).
As to `CCN1C[C@]2(COC(=O)c3ccccc3N3C(=O)CC(C)C3=O)CC[C@H](OC)[C@@]34C5C[C@@H]6[C@@H](OC)C[C@@](O)(C5[C@H]6OC)[C@](O)([C@@H](OC)C23)[C@@H]14` (stereo not given in full), the Potency result was “inactive”.
In the case of `Cc1o[nH]c(=O)c1C[C@H](N)C(=O)O`, the Potency entry was “inactive”.
The same measure for `O=C(O)C1CN(Cc2ncc[nH]2)CCN(C(=O)Cc2cccs2)C1` (stereo not given): “inactive”.
`O=C(Nc1ccc2n(c1=O)C[C@H]1C[C@@H]2CN(Cc2ccc(F)cc2)C1)c1cccs1`: the Potency entry was “inactive”.
Turning to `CCCS(=O)(=O)N1C[C@@H]2C[C@H](C1)c1c(-c3ccc(Cl)cc3)ccc(=O)n1C2`, the Potency result is “inactive”.
With `CSc1ccc(CN2CCN(C(=O)COc3ccc(C)cc3)CC2)cc1` the entry was “inactive”.
Consider `O=C(Cc1ccc(Cl)cc1)N1Cc2ccccc2CC2(CCCN2CC2CCNC2)C1` (stereo not given), for which the Potency entry was “inactive”.
With `CSc1ccc(-c2ccc(=O)n3c2[C@@H]2C[C@@H](CN(S(=O)(=O)c4cccs4)C2)C3)cc1` the figure was 15.8 µM (active); with `CCOc1ccc(CN(CCc2ccc3c(c2)OCO3)Cc2ccc(C)cc2)cc1`, “inactive”; with `O=C(O)C1=NOC2CN(Cc3cccc(Br)n3)CC12` (stereo not given), “inactive”.
In the case of `c1cc2nc(C3CCNCC3)[nH]c2cn1`, the Potency result is “inactive”.
